# Measured values from PubChem BioAssay AID651658 (Broad Institute, 2012).
# Screen size: about 340,000 compounds; about 5,100 (1.5%) were called active. This is one part of a sample in which actives are shown more often than they occur. Unmarked numbers belong to inactive results.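 The calls were made as follows: active = mean Tm shift, scaled 0 neutral to 100 positive control, at about 1.3% or above, every replicate too (limit read from the data); inconclusive = no clear call, values can overlap the other calls; inactive = the rest.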
# Target: Fibroblast growth factor 22 (Homo sapiens) (UniProt Q9HCT0)
# Test: FGF22 ligand-induced thermal stabilization – biophysical, thermal shift, single point, FGF22 synaptogenesis inhibitor project, primary screen (AID 651658)
# Details: recombinant FGF22 thermal shift, SYPRO orange fluorescence; at 9.99 µM; stronger effect = higher value; percent of sucrose octasulfate shift, DMSO zero
# Sequence of Fibroblast growth factor 22 (Homo sapiens) (Q9HCT0 whole entry, looked up): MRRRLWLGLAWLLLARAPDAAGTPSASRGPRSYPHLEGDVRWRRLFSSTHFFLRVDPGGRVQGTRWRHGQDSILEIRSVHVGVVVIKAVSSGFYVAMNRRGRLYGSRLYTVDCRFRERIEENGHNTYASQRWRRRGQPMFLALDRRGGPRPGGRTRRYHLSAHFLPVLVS
row,SMILES,"activity (Tm shift, normalised)"
1,Cc1ccn2c(=O)c(NC(=O)c3cccc4ccccc34)c(C)nc2c1,-0.089%
2,C=CCc1ccccc1OCC(O)CN1CCN(CCO)CC1 (stereo not given),-0.051%
3,CCOC(=O)CNC(=O)/C(=C\c1ccc(F)cc1)NC(=O)c1ccccc1,0.033%
4,Cc1ccc(CN2CCN(Cc3ccccc3-c3ccco3)CC2CCO)o1 (stereo not given),43.4% (active)
5,CO[C@H]1CN(C)C(=O)c2cc(NC(=O)C3CCC3)ccc2OC[C@H](C)N(Cc2nccs2)C[C@H]1C,-0.288%
6,O=c1cnnc(Nc2ccccc2F)[nH]1,43.4% (active)
7,O=C(CN1CCOCC1)N1CC(=O)N2[C@H](C1)[C@H](c1ccc(/C=C/c3ccccc3)cc1)[C@@H]2CO,-0.125%
8,COc1cc2nc(CN(C)Cc3ccc(F)cc3)[nH]c(=O)c2cc1OC,-0.106%
9,CCOC(=O)C1(C)NC(c2ccco2)C2C(=O)N(c3ccccc3)C(=O)C21 (stereo not given),0.052%
10,COc1ccc(-n2nc(C(=O)Nc3cc(OC)c(OC)c(OC)c3)c3ccccc3c2=O)c(OC)c1,0.293%
11,CC(C)=CCc1c(O)c(CC=C(C)C)c2occ(-c3ccc(O)cc3)c(=O)c2c1O,0.178%
12,COC(=O)c1c(C)[nH]c(C)c1-c1ccc([N+](=O)[O-])cc1,0.028%
13,CCSc1nc2sc3c(c2c(=O)[nH]1)CC(C)(C)OC3,-0.053%
14,O=C(NCC(F)(F)F)[C@H]1[C@H](CO)[C@H]2Cn3c(ccc(-c4ccncc4)c3=O)[C@H]2N1Cc1ccncc1,-0.221%
15,CCCC#Cc1ccc([C@H]2[C@H](CO)N3CCCCN(C(=O)c4ccc5c(c4)OCO5)C[C@@H]23)cc1,0.555%
16,CC(=O)N1[C@@H](CO)[C@@H](c2ccccc2)[C@@H]1CN(C)C(=O)CN1CCOCC1,0.044%
17,CO[C@@H]1CN(C)C(=O)c2ccc(NS(C)(=O)=O)cc2OC[C@@H](C)N(C(=O)C2CCOCC2)C[C@@H]1C,-0.055%
18,O=C(C[C@H]1CC[C@@H]2[C@H](COC[C@@H](O)CN2Cc2cccc(-c3ccncc3)c2)O1)N1CCOCC1,0.256%

row,SMILES,"activity (Tm shift, normalised)"
1,COc1ccc(CN(C)Cc2nc3cc(OC)c(OC)cc3c(=O)[nH]2)c(OC)c1,43.6% (active)
2,O=C(C[C@H]1C=C[C@H](NC(=O)CC2CC2)[C@H](CO)O1)NCc1ccc(Cl)cc1,-0.113%
3,COc1ccccc1C1SCCN1C(=O)c1ccc([N+](=O)[O-])cc1 (stereo not given),43.3% (active)
4,COc1cccc(/C=N/Nc2ccc(S(=O)(=O)Nc3ccccc3C(=O)O)cc2[N+](=O)[O-])c1O,0.209%
5,O=C(Cc1ccccn1)NCC[C@H]1CC[C@H](NC(=O)Nc2ccc(F)cc2)[C@@H](CO)O1,0.059%
6,O=C(C[C@H]1CC[C@@H](NC(=O)Nc2ccc(F)cc2)[C@@H](CO)O1)NCCN1CCCC1,-0.13%
7,CN1CCN(C(=O)C[C@H]2CC[C@H]3[C@@H](COC[C@H](O)CN3C(=O)c3ccc(F)cc3)O2)CC1,0.268%
8,O=C(Nc1ccccc1F)N1C[C@H]2[C@@H](c3ccccc31)[C@H](CO)N2C(=O)c1ccccn1,-1.13%
9,CCCC(=O)Nc1ccc2c(c1)C(=O)N(C)C[C@H](OC)[C@@H](C)CN[C@H](C)CO2,-0.019%
10,O=C1C[C@@](C(=O)NCC(F)(F)F)(c2ccc([N+](=O)[O-])cc2)[C@@H](c2ccc(CO)cc2I)N1C1CCCCC1,0.18%
11,Cc1ccc(NC(=O)Nc2cccnc2)cc1,1.35% (active)
12,CCC(=O)Nc1ccc2c(c1)C(=O)N(C)C[C@H](OC)[C@H](C)CN(C(=O)c1ccccn1)[C@@H](C)CO2,0.116%
13,COc1ccc(-n2c(C)cc(C(=O)COC(=O)c3cc(OC)c(OC)cc3NC(=O)c3cccs3)c2C)cc1,43.4% (active)
14,O=C(Cc1ccccc1Cl)N1CCOCC1,-0.495%
15,N#Cc1cccc(Nc2c3c(nc4ccccc24)CCCC3)c1,0.042%
16,O=C(CC(F)(F)F)N1C[C@H]2[C@@H](c3ccccc31)[C@H](CO)N2C(=O)Cc1ccccc1,-0.096%
17,Cc1ccc(S(=O)(=O)NCC(=O)NNC(=O)c2ccc(Br)cc2)cc1C,43.7% (active)
